From PubChem BioAssay (NCI) come the findings set out here.

Structures are written as SMILES. About 83,000 compounds went through this panel and 20% of them were active in at least one assay; those are over-represented in the sample as a whole.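 Negative percent growth values reflect cell death: -40 means 40% of the cells present at the start died, and -100 means all died.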 Values without a mark were called inactive. Activity calls are given as the source filed them. The calls were made as follows: active = growth percent below 10; inactive = the rest.

Common to all, as to assay: NCI-60 one-dose screen, 48 h (100 = growth as untreated, 0 = no growth, -100 = all killed)
In one assay the test system is DU-145 prostate. The following applies: 10 µM unless noted.
A further assay deals with K-562 leukemia. The following applies: 10 µM unless noted.
For the next assay, the system named is MALME-3M melanoma. The following applies: 10 µM unless noted.
In a further assay the test system is MDA-MB-231 breast. The conditions noted are these: 10 µM unless noted.
The next assay concerns RXF 393 renal. The conditions noted are these: 10 µM unless noted.
Another assay concerns SF-268 CNS. The conditions noted are these: 10 µM unless noted.
A further assay deals with SF-295 CNS. The following applies: 10 µM unless noted.
In a further assay the test system is SF-539 CNS. The conditions noted are these: 10 µM unless noted.
The test system of a further assay is UACC-257 melanoma. The following applies: 10 µM unless noted.
For the next assay, the system named is M14 melanoma. The following applies: 10 µM unless noted.
A further assay deals with HCT-15 colon. The following applies: 10 µM unless noted.
The test system of another assay is HT29 colon. The following applies: 10 µM unless noted.
The next assay relates to SNB-75 CNS. The conditions noted are these: 10 µM unless noted.
A further assay relates to SNB-19 CNS. The conditions noted are these: 10 µM unless noted.
Another assay relates to U251 CNS. The following applies: 10 µM unless noted.
The subject of another assay is PC-3 prostate. The conditions noted are these: 10 µM unless noted.
A further assay relates to SK-MEL-5 melanoma. The following applies: 10 µM unless noted.
The next assay deals with UACC-62 melanoma. The following applies: 10 µM unless noted.
A further assay concerns LOX IMVI melanoma. The following applies: 10 µM.
A further assay concerns SK-MEL-28 melanoma. The conditions noted are these: 10 µM unless noted.

On to `CN(C)c1nc(NCCNS(=O)(=O)c2ccc(C(=O)/C=C/c3ccc(F)cc3)cc2)nc(Nc2ccc(F)cc2)n1`, for which the growth with DU-145 prostate is -83.9% (active); in the assay with K-562 leukemia, -21.9% (active); with MALME-3M melanoma, -83.3% (active); in the assay on MDA-MB-231 breast it was -93% (active); with RXF 393 renal, -97% (active); with SF-268 CNS it was -59% (active). Besides, the growth is -78.3% (active) in the assay on SF-295 CNS; -99.7% (active) in the assay with SF-539 CNS; -80.6% (active) in the assay on UACC-257 melanoma; -83% (active) in the assay with M14 melanoma; -91.7% (active) with HCT-15 colon; -100% (active) in the assay with HT29 colon. The growth is -16.4% (active) in the assay on SNB-75 CNS; -74.8% (active) in the assay on SNB-19 CNS; -100% (active) with U251 CNS; -75.2% (active) in the assay with PC-3 prostate; -99.6% (active) with SK-MEL-5 melanoma; -97.1% (active) in the assay with UACC-62 melanoma. Besides, the growth in the assay with LOX IMVI melanoma and in the assay with SK-MEL-28 melanoma was -100% (active) each time.
With `C=C1CCC2C3(C)COC(c4cccc(F)c4)OC3CCC2(C)C1C/C=C1/C(=O)OCC1O` (stereo not drawn), the growth in the assay on DU-145 prostate was 4.04% (active); in the assay with K-562 leukemia it was 10.5%; in the assay with MALME-3M melanoma, -41.9% (active); in the assay on MDA-MB-231 breast, -32.8% (active); with RXF 393 renal it was -70.5% (active); with SF-268 CNS, 67.9%. Moreover, the growth in the assay with SF-295 CNS is 2.97% (active); in the assay on SF-539 CNS, -72.5% (active); in the assay on UACC-257 melanoma it was -28.8% (active); with M14 melanoma it was -40.7% (active); in the assay on HCT-15 colon it was -23.6% (active); with HT29 colon, -1.9% (active). The growth in the assay on SNB-75 CNS was 54.1%; in the assay on SNB-19 CNS, 30.1%; in the assay on U251 CNS, -90% (active); in the assay with PC-3 prostate it was -17.5% (active); in the assay with SK-MEL-5 melanoma, -19.3% (active); in the assay with UACC-62 melanoma, 2.91% (active). Also, in the assay on SK-MEL-28 melanoma, the growth was -26.2% (active).
In the case of `COc1ccc2[nH]cc(-c3nc(N)nnc3-c3cn(C)c4ncccc34)c2c1`, the growth in the assay with DU-145 prostate was 83.9%; in the assay with K-562 leukemia it was 21.6%; in the assay with MALME-3M melanoma it was 37.6%; with MDA-MB-231 breast, 43.4%; with RXF 393 renal, 81.5%; in the assay on SF-268 CNS, 75.8%. In addition, the growth with SF-295 CNS is 39.9%; with SF-539 CNS, 50.2%; with UACC-257 melanoma it was 72.9%; in the assay with M14 melanoma, 33.2%; with HCT-15 colon, 44.4%; with HT29 colon it was 35.6%. For the same compound, the growth in the assay on SNB-75 CNS was 14.2%; in the assay on SNB-19 CNS it was 63.8%; with U251 CNS, 60.1%; in the assay with PC-3 prostate, 68.4%; in the assay with SK-MEL-5 melanoma it was 31.2%; in the assay on UACC-62 melanoma, 37.7%. Also, the growth with SK-MEL-28 melanoma was 62.3%.
Consider `NS(=O)(=O)c1ccc(N=Nc2c(O)n(CC(=O)Nc3ccccc3)c3ccccc23)cc1`, for which the growth was 21.2% in the assay on DU-145 prostate; 14.7% with K-562 leukemia; 20.7% in the assay with MALME-3M melanoma; -9.74% (active) in the assay with MDA-MB-231 breast; 48.9% in the assay on RXF 393 renal; 75.3% in the assay on SF-268 CNS. In addition, the growth with SF-295 CNS is 13.3%; in the assay with SF-539 CNS it was -27.2% (active); with UACC-257 melanoma, 61.5%; with M14 melanoma it was 11.2%; in the assay on HCT-15 colon, 16%; in the assay with HT29 colon it was 2.37% (active). In addition, the growth in the assay with SNB-75 CNS was 42.2%; in the assay on SNB-19 CNS, 20.2%; in the assay on U251 CNS, -15.1% (active); in the assay on PC-3 prostate, 20.8%; in the assay with SK-MEL-5 melanoma, 24.6%; in the assay with UACC-62 melanoma it was 22.1%. Moreover, in the assay on SK-MEL-28 melanoma, the growth is -2.1% (active).
With `COc1cc2c(c(OC)c1OC)C(=O)CC(c1cccc(NC(=O)c3cccc([N+](=O)[O-])c3)c1)O2` (stereo not drawn), the growth is 26.9% in the assay with DU-145 prostate; 25.7% in the assay on K-562 leukemia; 33.5% with MALME-3M melanoma; 24.2% in the assay on MDA-MB-231 breast; 43.6% with RXF 393 renal; 38.4% in the assay on SF-268 CNS. Moreover, the growth in the assay on SF-295 CNS is 44.6%; in the assay on SF-539 CNS it was 48.7%; with UACC-257 melanoma, 44.1%; in the assay with M14 melanoma, 37.2%; in the assay with HCT-15 colon, 16.9%; with HT29 colon, 34.7%. The growth was 38.1% in the assay on SNB-75 CNS; 52.6% in the assay on SNB-19 CNS; 49.1% in the assay with U251 CNS; 18.6% with PC-3 prostate; -6.2% (active) with SK-MEL-5 melanoma; 13.4% with UACC-62 melanoma. The growth in the assay with SK-MEL-28 melanoma was 41.7%.
Turning to `S=C(NCCc1ccccc1)Nc1ccc(OCc2nc3ccccc3[nH]2)cc1`, the growth in the assay with DU-145 prostate was 110%; in the assay on K-562 leukemia, 101%; in the assay with MALME-3M melanoma, 102%; with MDA-MB-231 breast it was 109%; with RXF 393 renal, 122%; with SF-268 CNS it was 100%. In addition, the growth in the assay with SF-295 CNS is 104%; in the assay with SF-539 CNS, 102%; in the assay on UACC-257 melanoma, 99.1%; in the assay with M14 melanoma, 95.9%; with HCT-15 colon it was 98%; in the assay with HT29 colon, 108%. Moreover, the growth was 103% in the assay on SNB-75 CNS; 102% with SNB-19 CNS; 99.7% in the assay with U251 CNS; 105% in the assay with PC-3 prostate; 102% in the assay on SK-MEL-5 melanoma; 93.1% in the assay on UACC-62 melanoma. The growth with SK-MEL-28 melanoma was 110%.
Take `COc1cc2oc(-c3cccc(NC(=O)[C@H](Cc4ccccc4)NC(=O)OC(C)(C)C)c3)cc(=O)c2c(OC)c1OC`: the growth is 35.7% in the assay with DU-145 prostate; 23% with K-562 leukemia; 35% with MALME-3M melanoma; 42.7% with MDA-MB-231 breast; 31% with RXF 393 renal; 62% with SF-268 CNS. The growth is 36.8% in the assay on SF-295 CNS; 43.1% in the assay on SF-539 CNS; 75.5% in the assay with UACC-257 melanoma; 51.7% in the assay on M14 melanoma; 17.4% in the assay on HCT-15 colon; 22.8% with HT29 colon. Besides, the growth in the assay on SNB-75 CNS was 97.6%; with SNB-19 CNS, 40%; in the assay on U251 CNS, 36.6%; with PC-3 prostate, 39.7%; with SK-MEL-5 melanoma it was 17.9%; in the assay with UACC-62 melanoma, 54.6%. Besides, the growth with SK-MEL-28 melanoma is 49.9%.
For `COc1ccc(NC(=O)[C@H](CO)NC(=O)OC(C)(C)C)cc1C(=O)Nc1cccc(C2CC(=O)c3c(cc(OC)c(OC)c3OC)O2)c1` (stereo partly drawn), the growth in the assay with DU-145 prostate was 58.4%; in the assay with K-562 leukemia it was 28.4%; in the assay on MALME-3M melanoma, 61.4%; in the assay with MDA-MB-231 breast, 41.9%; in the assay on RXF 393 renal it was 53%; with SF-268 CNS, 65.1%. Moreover, the growth in the assay on SF-295 CNS is 69.1%; in the assay on SF-539 CNS it was 79.1%; with UACC-257 melanoma, 75.3%; in the assay on M14 melanoma it was 66%; with HCT-15 colon, 33%; in the assay on HT29 colon, 49.4%. Besides, the growth in the assay on SNB-75 CNS was 51.4%; in the assay with SNB-19 CNS, 69.2%; in the assay on U251 CNS it was 61.9%; with PC-3 prostate it was 49.8%; with SK-MEL-5 melanoma it was 27.9%; in the assay on UACC-62 melanoma, 49.1%. The growth in the assay on SK-MEL-28 melanoma was 71.4%.
